Screening data deposited in PubChem BioAssay by National Center for Advancing Translational Sciences (NCATS).
HCV inhibitor: inhibitors of hepatitis C virus infection | Huh7.5.1 HCVcc-Cre infection, luciferase reporter, 44 h | AID 651820 | Potency, µM (highest dose often 41.8 µM), actives largely listed as inhibitors | 340,000 tested, 3.4% active
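Reporter virus HCVcc-Cre (~0.5 moi) infects cells exposed to compound; seeding density 1,000 cells/well with 4 h settling beforehand. Luminescence, 15 sec read, taken 44 h post-infection following a 15 min RT substrate incubation.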
Pf growth 96h: P. falciparum growth inhibition at 96 hours; P. falciparum luciferase reporter growth, 96 h; Potency, µM (series often up to 28.7 µM), actives largely listed as inhibitors; 320,000 tested, 6.9% active
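Compounds incubated with erythrocytes infected by luciferase-expressing P. falciparum (2% hematocrit, 0.05% parasitemia final) for 96 hours, 37 C in 5% CO2. Growth inhibition scored as decreased luciferase luminescence.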
AMA1 RON2 block: inhibitors of Plasmodium falciparum AMA1-RON2 interaction; AlphaScreen AMA1-biotinylated RON2 peptide binding; Potency, µM (titrated, usually from 58.2 µM), hits mostly inhibitors; 360,000 tested, 0.2% active; AID 720542; also: nearly all actives have a fitted effect of over 45% in size
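AMA1 (3D7) with his tag at 25 nM final met compounds first, then biotinylated RON2 peptide at 25 nM; detection used donor plus acceptor beads, 10 µg/mL apiece, read by AlphaScreen after 30 min at room temperature.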
AmpC no deterg: AmpC beta-lactamase inhibition without detergent; P00811; AmpC nitrocefin hydrolysis, absorbance 480 nm, 0.0001% Triton; Potency, µM (series often up to 57.1 µM), most hits filed as inhibitors; 330,000 tested, 0.52% active; also: nearly all actives have a fitted effect of over 20% in size
Target sequence (P00811 whole entry, looked up): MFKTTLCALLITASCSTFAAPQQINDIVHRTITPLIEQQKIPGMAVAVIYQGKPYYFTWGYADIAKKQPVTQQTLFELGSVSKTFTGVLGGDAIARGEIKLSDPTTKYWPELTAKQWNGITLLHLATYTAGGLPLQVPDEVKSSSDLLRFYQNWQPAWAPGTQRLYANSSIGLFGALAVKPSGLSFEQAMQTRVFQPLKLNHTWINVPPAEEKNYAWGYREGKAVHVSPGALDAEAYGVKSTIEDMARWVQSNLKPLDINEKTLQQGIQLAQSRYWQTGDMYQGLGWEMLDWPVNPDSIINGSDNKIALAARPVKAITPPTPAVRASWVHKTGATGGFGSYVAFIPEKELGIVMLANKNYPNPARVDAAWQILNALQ
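AmpC (5.3 nM in the dispensed reagent) in 20 mM phosphate pH 7.0 with 0.01% (detergent screen) or 0.0001% Triton X-100 was preincubated with compounds for 15 min at room temperature. Nitrocefin was then added from an 800 uM solution, and hydrolysis was followed at 480 nm.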
Pf growth 48h: P. falciparum growth inhibition at 48 hours (one generation); P. falciparum luciferase growth in erythrocytes, 48 h; Potency, µM (doses to about 28.7 µM), usual class: inhibitors; 310,000 tested, 5.9% active; AID 504832
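Read-out is firefly luciferase luminescence from an integrated reporter in P. falciparum, so falling signal marks reduced parasite growth. Infected erythrocytes were at 2% hematocrit and 0.1% parasitemia (final) in Albumax-supplemented RPMI 1640.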
AmpC inh detg: blocks E. coli AmpC beta-lactamase in detergent assay. 370,000 tested, 0.041% active. Potency, µM (doses to about 114 µM), usual class: inhibitors. AmpC hydrolysis of nitrocefin, absorbance 480 nm, 0.01% Triton. P00811; also: nearly all actives have a fitted effect of over 25% in size
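AmpC (5.3 nM in the dispensed reagent) in 20 mM phosphate pH 7.0 with 0.01% (detergent screen) or 0.0001% Triton X-100 was preincubated with compounds for 15 min at room temperature. Nitrocefin was then added from an 800 uM solution, and hydrolysis was followed at 480 nm.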
Hits are given with their value; 0 = inactive; ? = inconclusive; - = no result shown; [ ] = remark or other dose. A selection: hits, their analogues and other compounds. The true share with any hit is near 11%. Calls follow the shape of the dose curve; as a rule, active = well fitted curve in the direction sought with a large enough effect; inconclusive = small, poorly fitted or top-dose-only effect, or another doubt; inactive = no such curve, though single readings can be large; an effect the other way counts as inactive or inconclusive.

SMILES | HCV inhibitor | Pf growth 96h | AMA1 RON2 block | AmpC no deterg | Pf growth 48h | AmpC inh detg
O=C(NCC(=O)N(Cc1cccs1)C(C(=O)NC1CCCCC1)c1ccco1)c1ccco1 (configuration not stated) | 0 | ? | 0 | 0 | 0 | ?
COc1ccc(C(=O)/C=C/C(=O)N(Cc2ccc(F)cc2)C(C(=O)NC2CCCCC2)c2ccncc2)c(O)c1 (configuration not stated) | ? | 0 | 0 | 0 | 5.2µM | 0
CCOC(CNC(=O)c1cccn2c(=O)c3cc(Cl)ccc3nc12)OCC | ? | ? | 0 | 0 | - | 0
CNC(=O)COC(=O)/C=C/c1cn(-c2ccccc2)nc1-c1ccc(C)o1 | 0 | 7.4µM | 0 | 0 | 12µM | 0
COc1ccc(Cn2c(=O)c3cccnc3n(Cc3cccc(F)c3)c2=O)cc1 | - | - | - | - | - | 0
NC1=C(Cl)C(=O)c2ccc(S(N)(=O)=O)cc2C1=O | 0.56µM | - | 0 | - | - | -
COc1cccc(NC(=O)C(=O)c2cn(CC(=O)N3CCCC3)c3ccccc23)c1 | ? | 10.4µM | 0 | 0 | 0 | 0
CCOc1ccc(CCNC(=O)c2ccc(CSCc3ccccc3C)o2)cc1OCC | - | - | - | - | - | 0
Cc1ccc(NS(=O)(=O)c2cc([N+](=O)[O-])ccc2NNC(=S)Nc2cc(C)ccc2C)c(C)c1 | 11µM | 9.3µM | 0 | 0 | 15µM | 0
Cc1nn2c(c1-c1ccc(Cl)cc1)N=C(c1ccco1)CC2c1ccccc1 (configuration not stated) | 2.5µM | 17µM | 0 | 0 | ? | 0
Cc1c(C(=O)O)sc2nc(/C=C/c3ccccc3OC(F)F)[nH]c(=O)c12 | 0 | 13µM | 0 | 0 | 0 | ?
CCOc1ccccc1CNCC1CCCO1 (configuration not stated) | 0 | ? | 0 | 0 | 0 | 0
CCOc1ccc(S(=O)(=O)N2CCOCC2)cc1NC(=O)CN1C(=O)NC(C)(c2ccc(C)cc2)C1=O (configuration not stated) | ? | ? | 0 | 0 | 10.4µM | 0
COC(=O)c1ccc(C(=O)OC)c(NC(=O)CN2CCN(c3ccccc3OC)CC2)c1 | ? | 0 | 0 | 0 | 13µM | 0
CCCCNc1ncnc2c1nnn2C | - | - | - | - | - | 0
COc1cc(-c2nc(-c3ccccn3)no2)cc(OC)c1OC | 3.98µM | 0 | 0 | 0 | 0 | 0
CCOC(=O)c1ccc(NC(=O)COc2ccc(CNC3CCCCC3)cc2OC)cc1 | ? | 0 | 0 | 0[2.29 µM] | 4.65µM | ?
CCc1ccc(NC(=O)Nc2ccccc2OCc2cc(=O)n3ccccc3n2)cc1 | - | - | - | - | - | 0
C[Se]CC[C@H](N)C(=O)O | - | 0 | - | - | 0 | -
O=C(O)c1cnn2c1NC(c1cccs1)CC2C(F)(F)F (configuration not stated) | 0 | 0 | 0 | 0 | 0 | 0
O=C(NCC(=O)c1ccccc1)OCc1ccc([N+](=O)[O-])cc1 | 0 | 13µM | 0 | 0 | 0 | 0
Cc1ccc(NC(=O)c2c3c(nc4ccccc24)CCC3)cc1 | 0 | 0 | 0 | 0 | ? | 0
COc1cc(CC(=O)NC(c2ccccc2)c2ccccc2)cc(OC)c1OC | 0 | ? | 0 | 0 | ? | 0
O=C(CCCOc1ccccc1)Nc1ccc(S(=O)(=O)N2CCOCC2)cc1 | 0 | ? | 0 | 0 | 12µM | 0
NCC(c1ccccc1Cl)c1c[nH]c2ccccc12 (configuration not stated) | 0 | ? | 0 | 0 | 9.3µM | 0
SMILES | HCV inhibitor | Pf growth 96h | AMA1 RON2 block | AmpC no deterg | Pf growth 48h | AmpC inh detg
COc1ccc(OC)c(NC(=O)Cn2c(=O)n(-c3cccc(C)c3)c(=O)c3c2c2cc(C)ccc2n3C)c1 | - | - | - | - | - | 0
CC(C)(C)c1ccc(OCCC(=O)Nc2cccc(S(=O)(=O)N3CCCC3)c2)cc1 | ? | ? | 0 | 0 | 10.4µM | 0
CCN(CC)CCOC(=O)c1ccc(NC(=O)CCCN2C(=O)/C(=C\c3cccs3)SC2=S)cc1 | 10µM | 4.1µM | 0 | 0 | 2.3µM | 0
CCN1C=CC2=C(C#N)C(N)C(C#N)(C#N)C(c3ccccc3C(F)(F)F)C2C1 (configuration not stated) | 0 | ? | 0 | 0 | 2.9µM | 0
COc1ccc(CN2C(=O)NC(=O)/C(=C/c3cc(OC)c(OC)c(OC)c3)C2=O)cc1 | 0 | 0 | 0 | 0 | 0 | 0
CCN(CC)S(=O)(=O)c1ccc(NC(=O)c2cc3ccc4cccnc4c3[nH]2)cc1 | - | - | - | - | - | 0
Cc1c(C(=O)N2CCC(C)CC2)c(S(=O)(=O)N(Cc2ccccc2)C(C)(C)C)c(C)n1C | - | - | - | - | - | 0
Cc1ccc(C(C(=O)NC(C)(C)C)N(CCCN2CCOCC2)C(=O)c2ccc(-c3ccccc3)[nH]2)o1 (configuration not stated) | 0 | 0 | 0 | 0 | 0 | 0
Fc1ccc(CNc2nc3c(-c4ccc(F)cc4)nnn3c3ccccc23)cc1 | - | - | - | - | - | 0
COc1cccc(/C=N/Nc2snc(SC)c2C#N)c1 | 0 | ? | 0 | 0 | 0 | 0
CC(=O)NCCN=C(C)c1sc2ccccc2c1O | 0 | 0 | 0 | 0 | 0 | 0
